Hits are enriched below; roughly 3.3% of the tested compounds scored in any of these assays.
FGF22 binding: shifts melting point of recombinant human FGF22 | recombinant FGF22 thermal shift, SYPRO orange fluorescence; percent of sucrose octasulfate shift, DMSO zero | activity (Tm shift, normalised), % at 9.99 µM | 340,000 tested, 1.5% active;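 active = mean Tm shift, scaled 0 neutral to 100 positive control, at about 1.3% or above, every replicate too, limit read from the data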
CASP6 VEID inh: inhibitors of human caspase-6; P55212; purified caspase-6, Z-VEID-R110 cleavage fluorescence; inhibition, % at 12.5 µM; 350,000 tested, 0.53% active;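 active = mean inhibition across replicates at least about 35%, with every replicate also reaching that limit, limit read from the data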;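 note: 0% = median of neutral control wells and 100% = no fluorescence left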
Target sequence (P55212 24-179 limits assumed): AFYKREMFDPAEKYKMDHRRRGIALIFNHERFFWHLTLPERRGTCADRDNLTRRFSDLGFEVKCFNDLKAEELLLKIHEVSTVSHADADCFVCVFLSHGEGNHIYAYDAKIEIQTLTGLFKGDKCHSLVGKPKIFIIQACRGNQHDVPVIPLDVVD
Target sequence (P55212 194-293 limits assumed): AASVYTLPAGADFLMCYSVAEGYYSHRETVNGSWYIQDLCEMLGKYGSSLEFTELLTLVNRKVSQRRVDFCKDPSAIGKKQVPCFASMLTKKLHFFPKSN
SIRT5 inh: blocks human SIRT5 desuccinylation of peptide. Purified SirT5, succinyl-peptide AMC, trypsin-coupled fluorescence. AID 652115. 330,000 tested, 1.1% active. inhibition, % at 15 µM; in the data active = inhibition above about 15%
Target sequence (Q9NXA8 whole entry, looked up): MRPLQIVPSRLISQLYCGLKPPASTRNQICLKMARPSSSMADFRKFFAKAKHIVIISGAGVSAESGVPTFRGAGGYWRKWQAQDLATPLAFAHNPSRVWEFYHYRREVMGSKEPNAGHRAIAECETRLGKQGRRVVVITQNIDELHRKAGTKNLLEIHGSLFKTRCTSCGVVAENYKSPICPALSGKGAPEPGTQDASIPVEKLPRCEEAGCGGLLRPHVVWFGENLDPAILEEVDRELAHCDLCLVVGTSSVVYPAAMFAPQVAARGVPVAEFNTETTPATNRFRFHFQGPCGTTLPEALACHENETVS
ERAP1 HTS inh: ERAP1 (human) enzyme inhibition; Q9NZ08; recombinant ERAP1, Leu-AMC fluorescence, 60 min; inhibition, % at 10.7 µM; 340,000 tested, 0.15% active;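 active = mean replicate inhibition of at least 30%, or all replicates individually reaching that 30% level; inactive = mean below 30% and not every replicate reaching it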;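 note: 0% = neutral control wells and 100% = L-leucinethiol positive control wells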
GSIS activator: GLuc luminescence reporter in INS-1E cells, primary screen for activators of glucose-dependent secretion of insulin. 370,000 tested, 0.61% active. AID 743287. activation, % at 16.6 µM. INS-1E GLuc reporter insulin secretion, 2-3 h;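 active = lowest replicate activation of at least 40%, so every replicate reaches that level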;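 note: 0% = median of neutral control wells and 100% = median of IBMX positive control wells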
The depositor's hits bear a star; / = no result given.

SMILES | FGF22 binding | CASP6 VEID inh | SIRT5 inh | ERAP1 HTS inh | GSIS activator
CCOC(=O)c1oc2cc(C)cc(C)c2c1C | 0.1 | 1.1 | -6.5 | / | 4.5
C/C(=N\NC(=O)c1ccc(NS(=O)(=O)c2cccs2)cc1)c1ccc(Cl)cc1 | / | / | / | / | -16.5
CNC[C@H]1Oc2c(NC(C)=O)cccc2C(=O)N(C)C[C@@H]1C | / | / | / | / | -5.7
CN(C)C(=O)c1cccc(-c2ccc3c(c2)[C@@H]2[C@@H](CCN2S(=O)(=O)c2cn(C)cn2)[C@H](CO)N3)c1 | -0.3 | -1.2 | 1.5 | -2.5 | 7.1
C[C@H](NC(=O)C[C@H]1CC[C@@H]2[C@H](COC[C@H](O)CN2C(=O)Nc2ccccc2)O1)c1ccccc1 | -0.4 | -3.3 | 1.9 | -0.2 | -5.7
C/C=C/c1ccc([C@H]2[C@@H](CO)N(C(=O)CC)C23CN(S(=O)(=O)CC)C3)cc1 | -0.2 | 0.3 | 2.7 | 1.0 | 3.3
CCCC#Cc1ccc2c(c1)[C@@H]1[C@@H](CCN1S(=O)(=O)c1ccccc1F)[C@@H](CO)N2 | / | 1.0 | -1.8 | 1.5 | -0.6
COc1ccc2c3c([nH]c2c1)[C@H](CO)N(C(=O)C1CC1)CC31CN(C(=O)c2ccncc2)C1 | -0.2 | 0.8 | 15.2* | 1.7 | -12.0
CC(C)CC#Cc1ccc([C@@H]2[C@@H](CO)N3C(=O)CN(C(=O)c4ccccn4)C[C@H]23)cc1 | / | -1.3 | 33.1* | 0.7 | -9.1
CCOc1ccc(N(C)S(=O)(=O)c2ccc3[nH]cc(C(=O)NCCOC)c(=O)c3c2)cc1 | -0.2 | 6.5 | 0.9 | 0.9 | 65.9*
O=C(O)c1ccc(N=Nc2c(O)[nH]c3cc(Cl)ccc23)cc1 | 0.1 | 38.3* | 11.5 | -1.3 | 7.2
COc1ccc(-c2csc(-c3cccs3)n2)c(OC)c1 | 42.1 | -0.2 | -9.0 | 2.1 | 3.3
COc1ccc(CN(C)CC(=O)Nc2ccccc2C(F)(F)F)c(OC)c1 | / | / | / | / | 28.7
C[C@@H]1CCCCO[C@@H](CN(C)Cc2ccc3c(c2)OCO3)[C@H](C)CN([C@@H](C)CO)C(=O)c2cc(NS(=O)(=O)c3ccc(Cl)cc3)ccc2O1 | / | -2.5 | 7.1 | -2.1 | -2.5
CCN(C[C@H]1[C@H](c2ccccc2)[C@H](CO)N1C(C)=O)C(=O)NC(C)C | 0.0 | -0.2 | 1.5 | 0.0 | 4.0
O=C(O)/C(=C\c1cccc([N+](=O)[O-])c1)c1ccc(S(=O)(=O)N2CCCCC2)s1 | -0.1 | 40.8* | 1.1 | / | 15.1
Cc1noc(C)c1NC(=O)Nc1ccc2c(c1)CC(=O)N([C@H](C)CO)C[C@H](C)[C@H](CN(C)Cc1ccc3c(c1)OCO3)O2 | 0.0 | -0.2 | 0.5 | -1.4 | 21.0
NS(=O)(=O)c1ccc(NC(=S)N2CCN(c3ccc(Cl)c(Cl)c3)CC2)cc1 | / | / | / | / | 108.3*
CCCCc1c(-c2ccccc2OC)ncn1C(C)c1ccc(Cl)cc1 (centres undefined) | -0.1 | 3.3 | / | 2.6 | 54.6*
COc1cccc(NC(=O)Cn2c(=O)n(C)c(=O)c3sc4c(c32)COC(C)(C)C4)c1 | 0.3 | 43.9* | -0.2 | 0.8 | -4.9
O=C(NCc1ccco1)C1CC(c2ccc(Cl)cc2)=NO1 (centres undefined) | 43.0* | -1.0 | -3.6 | -0.8 | -9.2
O=C(O)/C=C/C(=O)Nc1ccc(Cc2ccc(NC(=O)/C=C/C(=O)O)cc2)cc1 | 0.8 | 0.3 | 21.8* | 4.0 | 7.5
N#Cc1c(N)n(C2CCCCC2)c2nc3ccccc3nc12 | / | / | / | / | 43.1*
C[C@H]1CCCCO[C@H](CN(C)C(=O)CCC(F)(F)F)[C@@H](C)CN([C@@H](C)CO)C(=O)c2cc(NC(=O)c3ccccc3)ccc2O1 | 0.7 | 0.1 | 5.7 | -4.1 | -22.8
Cc1cc(/C=N/NC(=O)c2ccsc2)c(C)n1-c1cnccn1 | 43.7* | 4.3 | 2.2 | -3.3 | -1.7
SMILES | FGF22 binding | CASP6 VEID inh | SIRT5 inh | ERAP1 HTS inh | GSIS activator
Cc1nc2ccc(NS(=O)(=O)c3c(F)cc(F)cc3Br)cc2s1 | -0.3 | 39.5* | 8.3 | -1.0 | /
Cc1cc(=O)oc2c(CN3CCCC3)c(O)c(Cl)cc12 | 0.0 | 18.4 | -160.3 | 114.5* | 8.4
C/C(CC(=O)Nc1ccc2c(c1)OCCO2)=N\NC(=O)COc1ccc(C)cc1 | 41.0 | 9.3 | -0.3 | -2.3 | -4.6
CCC(=O)N(C)C[C@H]1Oc2cc(-c3cccc(F)c3)ccc2S(=O)(=O)N([C@H](C)CO)C[C@@H]1C | 0.0 | 0.1 | -2.1 | 0.9 | -6.3
CCCC#Cc1ccc([C@H]2[C@H]3CN(C(=O)Nc4ccccc4F)CC(=O)N3[C@H]2CO)cc1 | / | -1.9 | -0.7 | 4.3 | -5.1
Cc1nn(-c2ccccc2)c(N2CCCC2)c1/C=N/NC(=S)Nc1ccccc1C(F)(F)F | 0.0 | -4.3 | -2.7 | 5.8 | /
O=C(O)c1cccc(-n2sc3ccccc3c2=O)c1 | 0.7 | 3.5 | -0.7 | 90.3* | 51.1
CCN1CCN(CCCNC(=O)CS(=O)(=O)Cc2nc(-c3ccccc3C)oc2C)CC1 | -0.1 | -36.4 | -1.2 | -1.0 | 9.2
CCC(=O)N1CCN(c2ccc(NC(=O)c3ccc(Br)o3)cc2)CC1 | 43.8* | 2.5 | 3.3 | -1.4 | -2.2
O=C(/C=C/c1ccc(Cl)cc1)Nc1nccs1 | 0.4 | 63.6* | -2.5 | 3.5 | 3.4
CC(C)CCN1CC(O)=C(c2nc(-c3ccc(Cl)cc3)cs2)C1=N | / | / | / | / | 78.3*
O=C(CSc1nnc(COc2ccccc2)o1)N1CCOCC1 | 0.1 | 2.3 | 22.7* | 2.6 | 5.9
O=C(c1ccncc1)N1CC2(C1)[C@H](c1ccccc1)[C@@H](CO)N2C(=O)c1ccncc1 | 0.1 | 1.0 | 13.7 | -0.6 | 16.0
COC(=O)CN1CC(=O)N(c2ccccc2)C1=S | 43.1* | 0.4 | 1.4 | 4.4 | /
COc1ccc(S(=O)(=O)Nc2ccc3c(c2)C(=O)N([C@H](C)CO)C[C@@H](C)[C@@H](CN(C)S(=O)(=O)c2cccs2)OCCCC[C@H](C)O3)cc1 | -0.3 | 1.9 | 7.0 | 0.9 | 21.5
Cc1cc(C(=O)CN2C(=O)C(=O)N(CC(C)C)C2=O)c(C)n1-c1ccccc1F | 43.1* | 2.9 | 0.0 | 5.3 | 2.7
Cc1nc2cc(C(=O)O)ccc2n1C1CCCCC1 | 0.1 | 3.2 | -0.8 | -2.6 | 1.4
O=C(C[C@@H]1C[C@H]2c3cc(NC(=O)NC4CCCC4)ccc3O[C@H]2[C@@H](CO)O1)NCc1ccc2c(c1)OCO2 | 0.2 | 0.4 | 0.7 | 0.1 | 9.9
C=C1SC(=Nc2c(C)cccc2Cl)N(C(=O)c2sc3ccccc3c2Cl)C12CCCCC2 | -0.1 | -0.7 | -2.5 | 3.4 | 134.5*
O=C(CC1N=C(Cc2ccccc2)NNC1=O)N/N=C/c1ccc([N+](=O)[O-])cc1 (centres undefined) | 0.0 | -4.8 | 0.1 | -3.0 | -13.3
COc1ccc(/C=C/C(=O)Nc2cc(F)ccc2C)cc1S(=O)(=O)N1CCOCC1 | 0.4 | / | 18.0* | -0.8 | 1.7
CC/C(CC(=O)C(F)(F)F)=N\NC(=O)/C(C#N)=C/N(C)C | 0.1 | 1.3 | 18.1* | -0.4 | 5.6

Compound activity from PubChem.
